Screens as filed in PubChem.
In the library only some 3.4% were active in any assay of this set; here they are far more common.
GAA850 FXN act: FXN promoter activators, primary screen, cell-based, luciferase luminescence, HEK293 lucGAA850; HEK293 lucGAA850 FXN promoter luciferase reporter, 24 h; percent of 10 µM SAHA response; activation, % at 6 µM; 360,000 compounds, 0.56% hits; AID 540364, 2011;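 active = activation above the average of all compounds screened plus 3 SD, cutoff fixed separately per campaign, cut at about 7.5% in these data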;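 note: 0% = DMSO wells and 100% = 10 µM SAHA wells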
HSP90 inh: HSP90 inhibitors, primary screen, cell lysate, luminescence. Heat shock protein HSP 90 (rabbit reticulocyte lysate; luciferase refolding). Rabbit reticulocyte lysate, luciferase refolding luminescence, 3 h. inhibition, % at 5.6 µM. 290,000 compounds, 0.91% hits;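 active = inhibition above the screen-wide mean plus 3 SD, computed separately per campaign, cut at about 16% in these data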;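 note: 0% = DMSO wells and 100% = 60 µM geldanamycin wells; inhibitors lower the luminescence because luciferase stays unfolded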
PG9 Ab binder: binders of HIV-1 gp120 antibody PG9, primary screen, biochemical, TR-FRET. 360,000 compounds, 0.43% hits. AID 624416, 2012. TR-FRET gp120-PG9 antibody binding. inhibition, % at 6.7 µM; in the data active = inhibition above about 8.5%
AI-2 QS mod: Vibrio harveyi AI-2 quorum sensing modulators, primary screen, JMH597 strain, luminescence/OD600 ratio | Vibrio harveyi JMH597 AI-2 luminescence/OD600 ratio, 9 h; active compounds read low; strain lacks LuxN and CqsS sensors; 0 = neutral-control median | activity change, % at 7.5 µM | 300,000 compounds, 0.4% hits; in the data active = activity change below about -75%, passing the limit was not always enough;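 note: luminescence divided by OD600 gain over 9 h not by final OD600 alone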
HSF1 inh: HSF1 inhibitors in luciferase reporter cells, primary screen, cell-based, NIH3T3, luminescence | NIH3T3-HGL HSE-luciferase, MG132-induced, luminescence 8 h; active compounds read low | activity change, negative = inhibition, % at 7.5 µM (by protocol) | 300,000 compounds, 0.77% hits | AID 2098, 2009;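 active = more than half of replicate wells show activity change below -50%, luminescence cut by over half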;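 note: luciferase reports HSF-1 transcriptional activity via heat shock element; 0% = median of DMSO wells and -100% = zero luminescence signal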
SMARCA2 activ: SMARCA2 (BRM) function activators, primary screen, cell-based, luminescence, high throughput. MG213 cells, MMTV-luciferase reporter, dexamethasone, overnight. activation, % at 9.1 µM. 370,000 compounds, 1% hits. AID 652017, 2013; in the data active = activation above about 7.8%;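 note: 0% = vehicle wells and 100% = reference activator wells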
HSP90 inh confirm: HSP90 inhibitors, confirmation, cell lysate, luminescence. shares compounds with HSP90 inh. inhibition, % at 5.9 µM. rabbit reticulocyte lysate, luciferase refolding luminescence, 3 h. 2,300 compounds, 64% hits; in the data active = inhibition above about 18%;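 note: 0% = vehicle wells and 100% = reference inhibitor wells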
FLuc counter: firefly luciferase inhibitors, HSP90 counter-screen, confirmation, artefact control for HSP90 inhibitor project, biochemical, luminescence, triplicate; inhibition, % at 5.9 µM; shares compounds with HSP90 inh; purified native firefly luciferase; 2,300 compounds, 48% hits;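 active = inhibition above the mean inhibition of all tested sample wells plus 3 SD, cut at about 10% in these data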;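 note: 0% = DMSO with luciferase and 100% = wells lacking luciferase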
Target sequence (P08659 whole entry, looked up): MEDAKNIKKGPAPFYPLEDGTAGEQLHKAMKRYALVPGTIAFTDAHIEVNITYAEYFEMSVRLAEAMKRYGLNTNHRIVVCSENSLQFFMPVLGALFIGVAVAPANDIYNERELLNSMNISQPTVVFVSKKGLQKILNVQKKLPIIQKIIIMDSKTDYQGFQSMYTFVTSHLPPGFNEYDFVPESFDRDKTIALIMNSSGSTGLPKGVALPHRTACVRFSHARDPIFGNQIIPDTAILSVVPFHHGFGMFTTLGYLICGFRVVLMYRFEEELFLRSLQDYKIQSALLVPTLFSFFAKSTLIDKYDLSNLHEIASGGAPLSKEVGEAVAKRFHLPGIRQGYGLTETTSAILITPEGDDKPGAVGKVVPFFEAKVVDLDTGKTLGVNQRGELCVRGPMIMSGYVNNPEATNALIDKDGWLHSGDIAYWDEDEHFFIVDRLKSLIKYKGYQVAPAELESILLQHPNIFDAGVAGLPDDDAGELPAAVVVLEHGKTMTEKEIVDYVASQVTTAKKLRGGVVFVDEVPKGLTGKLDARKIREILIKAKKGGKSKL
Numbers without * were called inactive; ? = inconclusive; . = no result shown.

SMILES	GAA850 FXN act	HSP90 inh	PG9 Ab binder	AI-2 QS mod	HSF1 inh	SMARCA2 activ	HSP90 inh confirm	FLuc counter
O=C(NCc1ccccc1)C(c1cc2ccccc2o1)n1c(=O)c(-c2ccccc2)nc2ccccc21 (stereo not drawn)	.	.	-2	.	.	2	.	.
O=C(/C=C/c1ccccc1)Nc1ccc2c(c1)OCCO2	0	32*	-1	23	5	3	51*	48*
CC(=O)c1cc(-c2ccc3nonc3c2)c(=O)n2c1CCC2	.	.	.	.	.	0	.	.
CCn1c(COc2ccc(C)cc2)nnc1SCC(=O)Nc1ccccc1-c1ccccc1	.	.	.	.	.	-4	.	.
CCn1c2c(n(C(C)=O)c1=O)C[C@@H](c1ccccc1)[C@@H](C)[C@@H](C(=O)N1CCCC1)C2	.	.	0	.	.	0	.	.
COc1ccccc1Nc1nc(-c2sc(NC(=O)c3cccc(Cl)c3)nc2C)cs1	.	66*	.	19	-8	.	61*	-11
CC(C)C(=O)N1CCC1(C)C(=O)NCc1ccc(C(C)(C)C)cc1 (stereo not drawn)	-1	.	-2	.	.	-3	.	.
COc1ccc(OCC(O)CN2CCN(Cc3ccc4c(c3)OCO4)CC2)cc1 (stereo not drawn)	2	1	1	43	-1	-2	.	.
Cc1cccc(CC(=O)N2CCC(N3CCC(C(=O)N4CCOCC4)CC3)CC2)c1	-1	51*	0	22	-8	-2	-7	-8
O=C(CSc1ccc([N+](=O)[O-])cc1)Nc1ccccc1N1CCOCC1	-1	.	-1	.	.	-2	.	.
Cc1c(C(=O)Nc2ccccc2)cn2c(nc3ccccc32)c1C#N	1	35*	1	1	12	-5	2	-2
O=C(NCCc1ccccc1)c1ccc([N+](=O)[O-])cc1	0	23*	2	40	5	1	34*	30*
COc1cc(-c2cc(-c3ccccc3)nc(SCC(=O)Nc3nccs3)c2C#N)cc(OC)c1OC	3	1	-2	9	-5	0	.	.
CN1CCN(c2ccc(NC(=O)c3cccs3)cc2)CC1	7	0	-4	13	9	4	.	.
O=C(NCCc1ccccc1F)c1ccc2c(c1)OCCO2	-13	95*	-2	16	-75*	-10	98*	92*
OC(COc1ccc(Cl)cc1)CN1CCN(c2ccccc2)CC1 (stereo not drawn)	2	40*	-1	20	1	-2	-2	-6
COc1ccc(C(=O)Nn2c(SCc3ccc([N+](=O)[O-])cc3)nc3ccccc3c2=O)cc1	-7	55*	1	-1	?	2	45*	33*
Cc1cc(N/N=C/c2ccccc2O)c2ccccc2n1	-1	8	-1	2	19	6	.	.
COC(=O)N1C(=O)[C@](c2ccccc2)(C(C)C)N1C(=O)OC	2	31*	0	15	14	1	3	-2
Cn1c(=N)n(CC(=O)c2ccc(Cl)c(Cl)c2)c2ccccc21	-8	41*	0	13	-63*	-4	47*	50*
COC(=O)[C@]12C[C@H](CC(=O)N3CCOCC3)C(=O)N(Cc3cccc4ccccc34)C1=C[C@H](C1CCCC1)O[C@@H]2C	.	.	.	.	.	-2	.	.
COc1ccc(N/C(C)=C/C(=O)c2ccccc2)cc1	5	-4	-1	31	1	-1	.	.
CCN(C(=O)[C@@H](C1CC1)[C@@H](O)c1ccc(C(C)=O)cc1)c1ccccc1	.	.	.	.	.	-1	.	.
CCOc1ccc(-c2cnc3ccccc3n2)cc1	-3	42*	-1	.	-58*	0	86*	80*
C[C@H](c1ccccc1)N1C[C@H](COCc2ccccc2)Oc2cc(N3CC[C@@H](O)C3)ccc2S1(=O)=O	.	.	3	.	.	-6	.	.
SMILES	GAA850 FXN act	HSP90 inh	PG9 Ab binder	AI-2 QS mod	HSF1 inh	SMARCA2 activ	HSP90 inh confirm	FLuc counter
CCOc1ccc(-c2cc(C(=O)N/N=C(\C)c3cccnc3)c3ccccc3n2)cc1	-3	28*	-2	11	9	0	3	-23
Cc1ccc(C2=NCN(c3ccc(C(=O)O)cc3)C(=S)N2)cc1	.	22*	.	30	15	.	18*	-5
COc1ccc(OC)c(Cc2nnc(CCC(=O)NC3C4CC5CC(C4)CC3C5)o2)c1 (stereo not drawn)	2	18*	-3	16	-6	-2	-7	-6
Cc1cccc(C(=O)NCC(=O)OCC(=O)c2cc(C)n(CC3CCCO3)c2C)c1 (stereo not drawn)	-6	5	1	1	-48	-3	.	.
COC(=O)c1cc(Br)c(N)cc1OC	2	3	-1	29	-3	0	.	.
Cc1ccccc1C(=O)Nc1ccc(C(=O)N/N=C/c2ccc(O)cc2)cc1	-2	-6	-3	39	-2	-1	.	.
Cc1nc2ccccn2c1C(=O)Nc1ccc(Cl)cc1	2	-1	1	18	18	0	.	.
CC(C)(C)n1nnnc1C(c1ccccc1F)N1CCN(C2CCCC2)CC1 (stereo not drawn)	1	23*	-1	44	2	-1	-1	-3
Cc1c(O)ccc(C(=O)CN2CCN(Cc3ccc4c(c3)OCO4)CC2)c1O	0	84*	-1	27	-7	-3	-7	-11
COC(=O)[C@]12C[C@H](CC(=O)N3CCN(C(=O)c4ccco4)CC3)C(=O)N(Cc3ccccc3)C1=C[C@H](C1CCCC1)O[C@@H]2C	.	.	-1	.	.	-6	.	.
COc1ccc(/C=N\Nc2ccccc2[N+](=O)[O-])c(C(=O)O)c1OC	-3	18*	0	-1	-18	4	6	8
COc1ccc2cc(C(=O)N3CCc4ccccc43)[nH]c2c1	4	22*	-2	1	44	2	14	-2
Cc1ccc(CN2CC(C(=O)Nc3ccncc3)CC2=O)cc1 (stereo not drawn)	0	-2	-1	17	-1	-3	.	.
CC1(c2nnnn2Cc2ccccc2)CSCC(=O)N1Cc1cccs1 (stereo not drawn)	.	.	.	.	.	0	.	.
O=c1cc(-c2ccccc2)[nH][nH]1	2	40*	-1	4	4	-2	-9	-11
N#Cc1cccc(-c2ccccc2C(=O)NC2CCCCN(Cc3ccc(Cl)cc3)C2=O)c1 (stereo not drawn)	.	.	.	.	.	-2	.	.
N#CC(C#N)=c1ccc2c(c1)NC1(CCCCC1)N=2	0	52*	-72	-15	1	1	7	1
COC(=O)[C@@]12CCCCC3=C1N(CCC3)C(=O)[C@H]2CC(=O)NCC12CC3CC(CC(C3)C1)C2	.	.	.	.	.	-2	.	.
